The values that follow come from ChEMBL document CHEMBL4513216, “Probing the Open Global Health Chemical Diversity Library for Multistage-Active Starting Points for Next-Generation Antimalarials” (ACS Infect Dis, 2020).

SMILES strings stand for the structures. In all, about 69,000 compounds went through this assay and about 8,600 (12%) showed an effect of 50% or more. This excerpt belongs to a sample that is enriched for strong results.

The experiment concerns Plasmodium berghei. Description: Screen against P. berghei liver stage (PbLuc), transformed with Luciferase, at 10uM. Type of experiment: functional, HepG2. To be noted: tested at 10 uM.
With `COC(C)(C)CC(C)NCc1cn2ccccc2n1` (centres undefined), the INHIBITION is 8.38%.

For `COCCC1COC2(CCN(C(=O)Cc3ccccc3)CC2)C1` (centres undefined), the INHIBITION stood at 28.7%.

Take `CC(=O)N1CCCC(c2nc(N(C)C)ncc2-c2cccc(F)c2)C1` (centres undefined): the INHIBITION was found to be 74.9%.

`O=C(CCCSc1ccc(NC(=O)C2CC2)nn1)NCC1CCCO1` (centres undefined): the INHIBITION came to 34.6%.

On to `CCS(=O)(=O)N1CCC2(CC(=O)N(c3ccc4c(c3)OCO4)C2)C1` (centres undefined), for which the INHIBITION is -30.6%.

In the case of `COc1cccc(C(=O)N2CCN(C(=O)CCCn3ccnc3)CC2)c1`, the INHIBITION is on record as 40.9%.

On to `CCS(=O)(=O)c1ccc(N2CCC(NC(C)=O)CC2)cc1`, for which the INHIBITION is listed as 19.7%.

For `O=C(N[C@@H]1CN(Cc2cccs2)[C@@H]2COC[C@@H]21)C1CCC1`, the INHIBITION is reported as -0.804%.

Turning to `COCCN1CCN(C(=O)N2CCCC2)Cc2ccc(C)nc21`, the INHIBITION turned out to be 62.5%.

For `O=C(CN1CCOCC1)N(c1ccccc1)c1ccccc1`, the INHIBITION was 78.8%.

On to `Cn1ccnc1CN1CCN(CC(O)c2ccc(F)cc2)CC1` (centres undefined), for which the INHIBITION was -18%.

In the case of `CC(C)c1csc(C(=O)N2CCCC(Cn3cc(CO)nn3)C2)n1` (centres undefined), the INHIBITION was 40.3%.

On to `CN1CCN(C2CCN(Cc3nc(-c4ccoc4)no3)CC2)C1=O`, for which the INHIBITION amounted to 59.4%.

With `CCc1nc(C)c(C(=O)NCCNC(=O)c2cccs2)s1`, the INHIBITION came out at 58%.

As for `O=S(=O)(c1ccccc1)N1CCN(Cc2ccc(F)cc2Br)CC1`, the INHIBITION was 33.1%.

On to `COc1ccccc1CCNC(=O)CNCC1CN(C)CCO1` (centres undefined), for which the INHIBITION worked out at 11%.

As to `CC(C)CCNC(=O)c1sccc1N(C)S(=O)(=O)c1ccccc1`, the INHIBITION is recorded as 0%.

Turning to `Cc1nc(CNC(=O)N2CCN(c3ccc(Cl)cn3)CC2)no1`, the INHIBITION is recorded as 49.1%.

For the compound `CC(=O)NC1CCN(C(=O)Nc2ccc(SC(F)F)cc2)CC1`, the INHIBITION is 73.5%.

For `c1cc(CNCC2CNc3ccnn3C2)cc(OC2CCCCC2)n1` (centres undefined), the INHIBITION was determined as 40.2%.

As for `CN1CCN(Cc2cnn(-c3ccccc3Cl)c2)[C@H]2CS(=O)(=O)C[C@H]21`, the INHIBITION was -54.8%.

`CCn1nnc2c1CCN(S(C)(=O)=O)C2COCc1ccccc1` (centres undefined): the INHIBITION is -3.51%.

Regarding `CCc1cc(C(=O)N2CCC(c3cc4ncccc4cn3)CC2)on1`, the INHIBITION is given as 20.8%.

For the compound `COc1cccc(-n2nnc(C(=O)N3CCCCCC3)c2C)c1`, the INHIBITION amounted to 2.845%.

Consider `CCCS(=O)(=O)NCc1nc(C)cc(N2CCCC2)n1`, for which the INHIBITION is recorded as 56.6%.

With `CCC(O)CN1CCN(C(=O)c2sccc2C2CC2)CC1` (centres undefined), the INHIBITION amounted to 19.5%.

Turning to `CCn1cc(CN2CCCN(C(=O)CCc3cnn(C)c3)CC2)cn1`, the INHIBITION is 15.5%.

With `CCC1CCCN(S(=O)(=O)c2cnc3onc(C)c3c2)C1` (centres undefined), the INHIBITION is listed as 9%.

Take `Cc1cc(C)cc(OCCN(C)Cc2cscn2)c1`: the INHIBITION was 28.1%.

On to `O=C(C1CCCCC1)N1CCCC2(CCN(c3cnccn3)CC2)C1`, for which the INHIBITION was determined as -2.35%.

With `CCN(CC)Cc1ccc(C(=O)N2CCCC2Cn2cccn2)cc1` (centres undefined), the INHIBITION came out at 56.85%.

With `c1cc2c(cc1CN1C[C@@H]3COC[C@@H](N4CCCC4)[C@@H]3C1)OCO2`, the INHIBITION was 39.4%.

Consider `COc1ccc(C2=CCN(C(=O)CN(C)CC(N)=O)CC2)cc1`, for which the INHIBITION worked out at 10.8%.

`Cc1ccnc(CC(C)N(C)c2cc(CN)nc(C)n2)c1` (centres undefined): the INHIBITION turned out to be 66.5%.

For `CCN1Cc2ccccc2CC2(CCN(CC3CCC3)CC2)C1=O`, the INHIBITION is on record as 36.5%.

As for `Cn1c(=O)[nH]c(=O)n2c(CC(=O)Nc3c(Cl)cccc3Cl)cnc12`, the INHIBITION came to 9.32%.

In the case of `OC1(CNc2ccc(F)cc2)CCNCC1`, the INHIBITION is reported as 6.29%.

`CCN(Cc1ccc(F)c(F)c1)Cc1nc2c(cnn2C)c(=O)[nH]1`: the INHIBITION worked out at -57.4%.

On to `CN(Cc1cccnc1)[C@@H]1CN(C(=O)c2ccoc2)[C@@H]2CCCO[C@H]12`, for which the INHIBITION came to -2.35%.

Turning to `Clc1ccc2cccnc2c1CN1CCCC1Cn1cncn1` (centres undefined), the INHIBITION was 66.2%.

With `Cc1cc(C)n(C2CN(c3ncnc4c3CCNCC4)C2)n1`, the INHIBITION is 40.5%.

Turning to `CC(NC(=O)N1CCC(CC(N)=O)CC1)c1csc2ccccc12` (centres undefined), the INHIBITION is given as 27.7%.

For `O=C(CC1CC1)N1CCN(Cc2ccncc2)c2ncccc2C1`, the INHIBITION worked out at -45.8%.

In the case of `c1ccc(C2CCCN(Cc3cc4n(n3)CCNC4)CC2)cc1` (centres undefined), the INHIBITION is reported as 18.4%.

For the compound `Cc1ccc(C(C)NCc2cn(CCC(N)=O)c3ccccc23)cc1C` (centres undefined), the INHIBITION is 27.7%.

On to `Cn1ccc(CN2CCC3(CCCN3CC3CC3)CC2)n1`, for which the INHIBITION was determined as 17.7%.

As for `CCn1cc(-c2cc(C(F)F)nc3sc(C(N)=O)c(N)c23)c(C)n1`, the INHIBITION was -35.4%.

Consider `CCS(=O)(=O)N1CCC2(COCc3cnc(N4CCOCC4)nc32)C1` (centres undefined), for which the INHIBITION is reported as -50.9%.

As to `CC1c2ncc(COCC3CC3)n2CCN1C` (centres undefined), the INHIBITION is 21.7%.

Consider `O=C(NCC1Cn2nnc(-c3cccc(F)c3)c2CO1)c1ccc[nH]1` (centres undefined), for which the INHIBITION was 9.63%.

For `O=C(c1ccn(-c2ccccc2)n1)N1CCCC(n2cccn2)C1` (centres undefined), the INHIBITION is recorded as 2.97%.

Take `CCS(=O)(=O)N1CCc2ccc(NC(=O)Nc3cccc(C)c3)cc21`: the INHIBITION came out at 85%.

As for `O=C1COC2(CCN(Cc3ccncc3)CC2)CN1c1ccccc1`, the INHIBITION was -27.4%.

In the case of `CCC1CN(C)c2ccccc2CN1C(=O)Nc1cccc(F)c1` (centres undefined), the INHIBITION was found to be 60.2%.
